From ChEMBL document CHEMBL3988442, “University of Dundee, Small-Polar-MMV Screening Library” (2021)
For part of these data: Results with a measured potency or affinity are listed apart.

How the values were obtained:
Set-up in all cases: scale not given: direction of the effect not stated beside the values
[1] = target: Protein translocase subunit SecA (Escherichia coli (strain K12)) (UniProt P10408); test: Assay to Identify E. coli SecA ATPase Inhibitors; type: functional; conditions: 30 µM
[2] = target: T1, Ubiquitin-activating enzyme e1, putative (Leishmania donovani (strain BPK282A1)) (UniProt E9BSI1); test: Leishmania donovani Ubiquitin Activating Enzyme (LdE1); type: functional; conditions: 30 µM
T1 sequence (whole entry): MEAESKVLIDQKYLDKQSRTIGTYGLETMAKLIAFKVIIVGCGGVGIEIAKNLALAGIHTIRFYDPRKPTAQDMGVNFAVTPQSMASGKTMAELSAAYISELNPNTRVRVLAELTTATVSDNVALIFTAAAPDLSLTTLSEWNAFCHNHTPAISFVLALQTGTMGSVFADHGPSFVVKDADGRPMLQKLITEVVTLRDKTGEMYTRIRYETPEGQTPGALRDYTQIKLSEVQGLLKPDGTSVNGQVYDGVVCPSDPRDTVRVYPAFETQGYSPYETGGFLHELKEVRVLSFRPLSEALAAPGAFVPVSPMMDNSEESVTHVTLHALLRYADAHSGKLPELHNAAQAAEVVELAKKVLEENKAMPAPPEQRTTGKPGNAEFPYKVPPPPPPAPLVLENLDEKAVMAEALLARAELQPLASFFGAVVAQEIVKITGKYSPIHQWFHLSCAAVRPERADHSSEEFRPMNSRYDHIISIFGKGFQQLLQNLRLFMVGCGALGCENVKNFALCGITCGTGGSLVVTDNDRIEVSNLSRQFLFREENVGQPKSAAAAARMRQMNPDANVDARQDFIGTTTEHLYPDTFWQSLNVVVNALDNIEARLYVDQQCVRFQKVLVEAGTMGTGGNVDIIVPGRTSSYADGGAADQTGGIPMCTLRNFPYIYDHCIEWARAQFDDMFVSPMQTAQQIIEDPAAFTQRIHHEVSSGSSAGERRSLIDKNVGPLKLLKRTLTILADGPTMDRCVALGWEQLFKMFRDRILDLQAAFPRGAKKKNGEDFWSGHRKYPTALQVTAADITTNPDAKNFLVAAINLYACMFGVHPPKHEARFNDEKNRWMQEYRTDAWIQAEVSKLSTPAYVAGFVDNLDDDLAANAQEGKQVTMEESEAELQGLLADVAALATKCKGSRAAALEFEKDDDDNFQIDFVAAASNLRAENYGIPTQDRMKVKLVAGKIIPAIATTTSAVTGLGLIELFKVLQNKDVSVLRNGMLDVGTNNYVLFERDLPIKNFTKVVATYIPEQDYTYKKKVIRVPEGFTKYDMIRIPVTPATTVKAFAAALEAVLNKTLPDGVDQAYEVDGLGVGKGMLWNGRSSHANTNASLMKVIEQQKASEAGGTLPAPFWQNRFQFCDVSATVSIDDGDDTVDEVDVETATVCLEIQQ

[3] = target: AMP-activated protein kinase, AMPK (Homo sapiens) (UniProt P54646+O43741+P54619+Q9UGJ0+Q9Y478+Q13131+Q9UGI9); test: AMP-dependent Kinase enzyme assay. An in vitro enzyme assay that detects ADP turnover that is directly proportional to AMPK activity. This uses naive AMPK that is activated during the assay with MK-8722; type: functional; conditions: 30 µM
[4] = target: Sialic acid-binding Ig-like lectin 9 (Homo sapiens) (UniProt Q9Y336); test: Hs-Siglec9 ALPHAscreen SOP 20170721; conditions: 10 µM
Trypanosoma cruzi = test: Trypanosoma cruzi phosphomannomutase and mannose-1-phosphate guanylyltransferase assay; type: functional; conditions: 10 µM
[5] = target: T2, Arginase-2, mitochondrial (Homo sapiens) (UniProt P78540); test: in vitro enzyme assay to detect the production of urea directly proportional to the activity of Arginase II; type: functional; conditions: 33.3 µM; also: in the data most compounds retested in dose-response had high values
T2 sequence (whole entry): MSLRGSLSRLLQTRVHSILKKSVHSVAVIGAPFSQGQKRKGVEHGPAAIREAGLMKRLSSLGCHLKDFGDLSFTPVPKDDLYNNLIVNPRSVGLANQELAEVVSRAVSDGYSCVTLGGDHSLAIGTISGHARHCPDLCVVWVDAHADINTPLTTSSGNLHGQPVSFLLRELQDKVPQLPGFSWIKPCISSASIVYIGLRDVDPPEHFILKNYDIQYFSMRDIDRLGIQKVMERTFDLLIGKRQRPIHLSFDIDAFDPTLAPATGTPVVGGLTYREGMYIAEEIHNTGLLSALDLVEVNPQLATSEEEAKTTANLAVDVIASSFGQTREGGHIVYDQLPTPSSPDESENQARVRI

[6] = target: T3, Proteasome subunit beta (Trypanosoma cruzi) (UniProt O96673); test: Trypanosoma cruzi proteasome chymotrypsin-like activity (TcProtChymo) assay.; also: in the data most compounds retested in dose-response had high values; type: functional; conditions: 9.37 µM
T3 sequence (whole entry): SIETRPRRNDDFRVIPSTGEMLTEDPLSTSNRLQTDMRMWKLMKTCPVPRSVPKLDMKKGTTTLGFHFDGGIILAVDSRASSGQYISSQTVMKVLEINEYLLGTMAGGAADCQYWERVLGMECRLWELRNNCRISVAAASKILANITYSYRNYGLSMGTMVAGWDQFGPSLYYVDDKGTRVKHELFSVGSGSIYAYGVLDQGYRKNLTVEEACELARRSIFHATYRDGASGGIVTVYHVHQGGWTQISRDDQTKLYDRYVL

Homo sapiens = species: Homo sapiens; test: To identify inhibition of the IFN signalling (Jak-Stat) pathway via expression of an eGFP reporter gene under the control of an IFN-stimulated response element (ISRE) containing MxA promoter.; type: functional; conditions: 30 µM
[7] = target: T4, Tyrosyl-tRNA synthetase, putative (Trypanosoma cruzi (strain CL Brener)) (UniProt Q4DSP6); test: Trypanosoma cruzi tyrosyl tRNA synthetase (TcYRS) _High Tyrosine SOP; type: functional; conditions: 30 µM; also: in the data most compounds retested in dose-response had high values
T4 sequence (whole entry): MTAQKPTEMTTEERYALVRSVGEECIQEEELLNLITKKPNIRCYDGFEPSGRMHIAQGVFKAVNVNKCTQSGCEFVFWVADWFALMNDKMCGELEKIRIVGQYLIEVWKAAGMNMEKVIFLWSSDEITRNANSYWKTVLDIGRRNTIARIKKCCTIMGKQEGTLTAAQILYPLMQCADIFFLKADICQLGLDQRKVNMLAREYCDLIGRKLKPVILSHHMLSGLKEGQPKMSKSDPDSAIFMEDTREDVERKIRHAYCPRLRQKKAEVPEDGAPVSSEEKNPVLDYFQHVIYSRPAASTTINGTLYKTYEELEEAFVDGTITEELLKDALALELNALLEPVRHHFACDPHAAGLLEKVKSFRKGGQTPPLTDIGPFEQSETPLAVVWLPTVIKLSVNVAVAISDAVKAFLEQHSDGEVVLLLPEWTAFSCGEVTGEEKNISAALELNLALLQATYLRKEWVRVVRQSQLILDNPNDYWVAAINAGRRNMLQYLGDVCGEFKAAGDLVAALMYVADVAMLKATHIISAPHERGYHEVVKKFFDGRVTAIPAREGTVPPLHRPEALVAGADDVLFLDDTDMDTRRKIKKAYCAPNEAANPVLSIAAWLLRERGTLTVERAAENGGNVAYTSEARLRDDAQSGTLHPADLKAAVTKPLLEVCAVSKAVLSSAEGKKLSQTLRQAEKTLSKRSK

[8] = target: T4, Tyrosyl-tRNA synthetase, putative (Trypanosoma cruzi (strain CL Brener)); test: Trypanosoma cruzi tyrosyl tRNA synthetase (TcYRS) SOP; type: functional; conditions: 30 µM
[9] = target: Chromo domain-containing protein 1 (Saccharomyces cerevisiae (strain ATCC 204508 / S288c) (Baker's yeast)) (UniProt P32657); test: ScCHD-1 Enzyme Inhibition Assay; type: functional; conditions: 30 µM; also: in the data most compounds retested in dose-response had high values
Chain of Chromo domain-containing protein 1 (Saccharomyces cerevisiae (strain ATCC 204508 / S288c) (Baker's yeast)) (P32657 whole entry, the tested form may be a part): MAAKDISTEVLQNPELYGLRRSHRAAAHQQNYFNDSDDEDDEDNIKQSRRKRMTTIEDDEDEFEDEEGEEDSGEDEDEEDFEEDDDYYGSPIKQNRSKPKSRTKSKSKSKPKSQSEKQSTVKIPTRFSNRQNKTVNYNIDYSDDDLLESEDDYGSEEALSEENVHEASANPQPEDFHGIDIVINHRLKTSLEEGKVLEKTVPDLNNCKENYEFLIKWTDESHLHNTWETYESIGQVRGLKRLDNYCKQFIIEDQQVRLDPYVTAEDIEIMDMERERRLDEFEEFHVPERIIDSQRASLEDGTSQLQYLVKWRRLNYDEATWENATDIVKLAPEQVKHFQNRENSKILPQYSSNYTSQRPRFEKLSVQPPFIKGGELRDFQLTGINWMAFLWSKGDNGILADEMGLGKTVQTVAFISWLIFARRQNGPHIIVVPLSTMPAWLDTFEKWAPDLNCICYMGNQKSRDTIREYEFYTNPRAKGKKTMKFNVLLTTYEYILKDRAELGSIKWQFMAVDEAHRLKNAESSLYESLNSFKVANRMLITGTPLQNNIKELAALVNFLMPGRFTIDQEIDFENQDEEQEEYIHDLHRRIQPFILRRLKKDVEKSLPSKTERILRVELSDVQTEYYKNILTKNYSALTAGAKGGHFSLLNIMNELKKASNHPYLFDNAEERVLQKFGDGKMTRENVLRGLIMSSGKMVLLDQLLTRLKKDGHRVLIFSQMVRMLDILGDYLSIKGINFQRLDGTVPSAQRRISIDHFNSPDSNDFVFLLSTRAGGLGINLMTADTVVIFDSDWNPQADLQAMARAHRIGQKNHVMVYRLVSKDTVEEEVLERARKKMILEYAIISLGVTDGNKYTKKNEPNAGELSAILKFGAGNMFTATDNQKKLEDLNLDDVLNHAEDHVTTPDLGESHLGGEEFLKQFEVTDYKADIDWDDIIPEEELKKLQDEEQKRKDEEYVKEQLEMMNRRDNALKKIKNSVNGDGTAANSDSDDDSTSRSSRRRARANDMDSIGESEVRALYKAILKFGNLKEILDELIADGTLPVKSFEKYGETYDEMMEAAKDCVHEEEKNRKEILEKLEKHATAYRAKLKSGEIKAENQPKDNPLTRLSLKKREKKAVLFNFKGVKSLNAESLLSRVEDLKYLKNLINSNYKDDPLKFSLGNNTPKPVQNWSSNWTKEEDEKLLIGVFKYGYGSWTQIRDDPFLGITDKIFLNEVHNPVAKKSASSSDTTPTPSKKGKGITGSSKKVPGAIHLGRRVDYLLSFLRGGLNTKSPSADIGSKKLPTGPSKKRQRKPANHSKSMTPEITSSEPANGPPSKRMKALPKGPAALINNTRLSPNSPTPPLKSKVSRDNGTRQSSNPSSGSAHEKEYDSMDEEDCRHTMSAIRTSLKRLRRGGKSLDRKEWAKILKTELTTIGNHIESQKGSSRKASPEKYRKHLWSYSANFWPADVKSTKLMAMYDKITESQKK

Chain of Protein translocase subunit SecA (Escherichia coli (strain K12)) (P10408 whole entry): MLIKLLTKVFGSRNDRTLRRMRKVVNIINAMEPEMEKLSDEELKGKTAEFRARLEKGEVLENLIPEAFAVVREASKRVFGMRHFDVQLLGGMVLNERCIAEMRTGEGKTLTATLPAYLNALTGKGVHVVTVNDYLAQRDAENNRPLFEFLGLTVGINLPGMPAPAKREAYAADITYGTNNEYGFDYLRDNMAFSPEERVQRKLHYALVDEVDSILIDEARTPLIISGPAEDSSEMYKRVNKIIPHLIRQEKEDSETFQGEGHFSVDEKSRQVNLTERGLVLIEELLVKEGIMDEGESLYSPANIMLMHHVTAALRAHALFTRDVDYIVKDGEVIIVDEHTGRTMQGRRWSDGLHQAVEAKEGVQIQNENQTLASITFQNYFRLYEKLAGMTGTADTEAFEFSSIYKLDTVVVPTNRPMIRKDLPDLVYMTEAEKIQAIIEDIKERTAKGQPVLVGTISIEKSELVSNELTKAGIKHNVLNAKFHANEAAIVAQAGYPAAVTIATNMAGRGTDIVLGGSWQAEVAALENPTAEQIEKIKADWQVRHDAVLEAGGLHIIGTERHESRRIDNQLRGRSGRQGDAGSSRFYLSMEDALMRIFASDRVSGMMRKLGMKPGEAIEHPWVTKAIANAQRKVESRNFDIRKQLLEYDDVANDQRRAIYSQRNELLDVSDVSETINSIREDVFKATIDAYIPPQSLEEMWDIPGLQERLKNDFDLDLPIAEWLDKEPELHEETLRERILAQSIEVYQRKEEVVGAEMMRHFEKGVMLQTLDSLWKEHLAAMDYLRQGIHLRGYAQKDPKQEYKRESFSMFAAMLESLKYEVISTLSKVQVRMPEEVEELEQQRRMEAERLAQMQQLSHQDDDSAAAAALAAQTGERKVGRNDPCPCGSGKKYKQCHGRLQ
Chain of Sialic acid-binding Ig-like lectin 9 (Homo sapiens) (Q9Y336 whole entry): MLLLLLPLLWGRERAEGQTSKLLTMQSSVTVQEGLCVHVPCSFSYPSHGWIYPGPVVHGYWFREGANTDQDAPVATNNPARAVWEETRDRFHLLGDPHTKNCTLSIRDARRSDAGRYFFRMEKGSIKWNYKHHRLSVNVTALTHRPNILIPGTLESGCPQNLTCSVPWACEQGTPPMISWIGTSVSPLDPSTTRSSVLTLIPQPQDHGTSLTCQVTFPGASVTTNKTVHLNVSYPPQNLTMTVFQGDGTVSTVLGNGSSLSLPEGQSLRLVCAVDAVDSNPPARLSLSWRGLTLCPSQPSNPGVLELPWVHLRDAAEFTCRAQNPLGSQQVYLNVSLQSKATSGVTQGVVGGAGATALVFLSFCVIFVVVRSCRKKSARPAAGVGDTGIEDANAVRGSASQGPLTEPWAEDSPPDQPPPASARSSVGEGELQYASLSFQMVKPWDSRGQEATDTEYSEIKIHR

Structure (SMILES)	Percent Effect [1]	Percent Effect [2]	Percent Effect [3]	Percent Effect [4]	Percent Effect (Trypanosoma cruzi)	Percent Effect [5]	Percent Effect [6]	Percent Effect (Homo sapiens)	Percent Effect [7]	Percent Effect [8]	Percent Effect [9]
Cc1noc(C(C)N2CCN(CC(=O)N3CCOCC3)CC2)n1 (stereo unspecified)	-5.15%	10.5%	-3.04%	-5.34%	5.55%	-4.73%	-3.93%	-8.61%	2.13%	10.4%	-15.2%
CC(NC(=O)CCC(=O)c1cccs1)c1nnc2n1CCCCC2 (stereo unspecified)	-1.87%	-2.7%	-8.57%	-0.426%	-3.06%	5.73%	-5.39%	10%	3.96%	13.4%	2.68%
CN(CCCOc1ccc(F)cc1)Cc1nc2c(cnn2C)c(=O)[nH]1	-0.991%	15.8%	0.698%	-3.57%	4.39%	1.8%	14.8%	0.0389%	8.37%	23.5%	-8.26%
Cc1ccc(N2CCCC(NCC(=O)Nc3cc(C)no3)C2)nn1 (stereo unspecified)	-1.36%	13.9%	-2.91%	-5.54%	-3.59%	0.215%	13%	17.8%	1.04%	7.59%	-23.2%
Cc1cc(-c2cnc(N3CCN(C)CC3)nc2-c2ccc(C)s2)on1	-2.21%	-1.35%	10.6%	0.731%	-4.15%	2.09%	2.81%	-1.59%	1.07%	6.49%	-16.5%
CC1CCN(C(=O)c2ccn(COc3ccc(F)cc3)n2)CC1	-1.66%	5.2%	-0.0433%	10.1%	2.26%	-5.52%	25%	-6.17%	6.45%	16.1%	-3.54%
O=C(CCc1ccccc1)C1CCCN(C(=O)c2ncc(F)cc2F)C1 (stereo unspecified)	-4.95%	5.48%	0.372%	-8.02%	-1.18%	2.73%	9.94%	2.79%	5.38%	10%	-1.5%
CN(c1ccncn1)C1CC2(CCN(C(=O)CCc3cccs3)C2)C1 (stereo unspecified)	-3.27%	1.35%	6.25%	8.01%	5.34%	-1.16%	1.87%	39.7%	5.38%	6.49%	-4.42%
O=C1NCCCCC1Sc1nnc(-c2cccnc2)n1C1CC1 (stereo unspecified)	-2.96%	2.74%	5.81%	0.732%	-2.55%	0%	9.23%	-4.55%	7.53%	12.5%	-6.68%
Cc1cccc(COC[C@@H]2CC[C@H]3[C@H](CCN3Cc3ccco3)O2)n1	-0.0692%	16.4%	-0.44%	9.35%	7.74%	-2.79%	15.2%	-16.7%	5.21%	13.6%	-7.59%
COc1ccccc1CN1CCC2(CC1)CC(Oc1ccccn1)CO2 (stereo unspecified)	-0.474%	16%	-2.4%	-9.97%	2.76%	132%	14.9%	-3.26%	4.25%	8.97%	-13.9%
COc1ccc(CN(C)[C@@H]2CN(C(=O)c3cccs3)C[C@H]2O)cc1	-3.27%	6.76%	10.4%	2.59%	-6.13%	-2.09%	10.6%	15.6%	5.38%	9.09%	-9%
CC(C)c1csc(C2CCCN(C(=O)c3ncccn3)C2)n1 (stereo unspecified)	-4.12%	-2.7%	4.03%	-10.4%	-4.99%	-0.744%	3.69%	7.7%	-3.23%	-3.7%	-2.9%
Cc1nc(CN2C[C@@H]3CN(C(=O)c4ccnnc4)C[C@@H]3C2=O)cs1	-4.78%	5.41%	6.23%	4.54%	-0.684%	2.23%	11.6%	-22.8%	3.24%	7.69%	4.63%
Cn1cc(CN2CC[C@@H]3O[C@H](C(=O)N4CCOCC4)C[C@@H]32)cn1	1.91%	-2.7%	0.801%	-2.48%	-3.91%	2.5%	-0.0845%	-20.5%	-46.5%	-3.66%	4.62%
O=C(Cc1ccc2c(c1)OCO2)N1CCN(c2cnccn2)CC1	-1.75%	15.8%	-3.5%	4.13%	6.77%	4.21%	8.69%	2.58%	5.39%	21.9%	-11.8%
COc1ccsc1C(=O)N1CCCC(n2nc(C)nc2C)C1 (stereo unspecified)	0.303%	0%	-4.74%	-3.48%	-6.89%	2.66%	-1.72%	6.32%	6.4%	3.8%	1.65%
OCC1CCCN1c1cc(N2CCc3ccccc3C2)ncn1 (stereo unspecified)	-5.73%	5.2%	-4.03%	-9.93%	8.13%	-6.95%	7.84%	-3.87%	3.81%	14.1%	-20.3%
CCn1cnnc1CNC(=O)c1cc(Cl)ccc1O	-2.03%	8.86%	6.87%	-0.716%	-5.44%	-7.1%	17%	11.3%	5.21%	-15.2%	-14%
Cc1cc(-c2nnn(CCNS(C)(=O)=O)n2)ccc1F	-6.86%	5.48%	0.593%	2.92%	3.17%	0.399%	4.71%	17.4%	9.38%	18.5%	-2.42%
CCc1nnc2n1CCN(Cc1ccc3c(c1)OCCO3)C2	0.332%	18.9%	-5.31%	-8.03%	-3.06%	1.29%	7.9%	28.3%	2.97%	13.4%	-0.119%
